Holding throughout (experiment): NCI-60 one-dose screen, 48 h (100 = growth as untreated, 0 = no growth, -100 = all killed)
Conditions in all cases: 10 µM unless noted

Assay [1] deals with NCI-H23 lung.
Assay [2] concerns NCI-H226 lung.
The subject of assay [3] is HOP-62 NSCLC.
Assay [4] has as its system NCI-H460 lung.
For assay [5], the system named is HOP-92 NSCLC.
Assay [6] deals with NCI-H522 lung.
Assay [7] deals with A549/ATCC NSCLC.
Assay [8] concerns 786-0 renal.
In assay [9] the test system is COLO 205 colon.
The subject of assay [10] is DU-145 prostate.
The subject of assay [11] is K-562 leukemia.
Assay [12] concerns MALME-3M melanoma.
In assay [13] the test system is MDA-MB-231 breast.
For assay [14], the system named is RXF 393 renal.
The test system of assay [15] is SF-268 CNS.
For assay [16], the system named is SF-295 CNS.
Assay [17] deals with SF-539 CNS.
For assay [18], the system named is UACC-257 melanoma.
Assay [19] has as its system M14 melanoma.

Molecules are shown by their SMILES. About 83,000 compounds went through this panel and 20% of them were active in at least one assay; those are over-represented in the sample as a whole.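 Percent growth is the endpoint: 0 to 100 indicates growth inhibition (40 means 60% inhibition), 0 means no net growth, and negative values indicate cell death.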 Unmarked numbers belong to inactive results. Activity calls are given as the source filed them. The calls were made as follows: active = growth percent below 10; inactive = the rest.

As for `CCCCCCCCCCCCCCCCCCOc1ccccc1CCCOP(=O)(O)OCC[N+](C)(C)C`, the growth was 93.5% in assay [1]; 92.3% in [2]; 59.3% in assay [3]; 14.1% in assay [4]; 33.4% in assay [5]; 67.9% in [6]. The growth in assay [7] is 54.8%; in assay [8], 85.1%; in [9], 31.6%; in [10], 75%; in assay [11], 69.2%; in assay [12], 89.5%. The growth was 78.2% in assay [13]; 11.1% in assay [14]; 62.5% in assay [15]; 52.4% in assay [16]; 91.4% in [17]; 88% in assay [18]. For the same molecule, the growth in assay [19] was 77.7%.
Take `COc1cc(Nc2nc(NCCN)nc3cc[nH]c(=O)c23)cc(OC)c1`: the growth in assay [1] was 65.1%; in assay [2], 93.7%; in assay [3], 97.8%; in assay [4], 96.9%; in [5], 59.5%; in assay [6], 72.9%. Moreover, the growth in assay [7] is 90.5%; in [8], 86.9%; in [10], 65%; in assay [11] it was 75.8%; in assay [12], 46.9%; in assay [13] it was 75.7%. The growth was 58.7% in [14]; 77.3% in assay [15]; 102% in [16]; 76.3% in [17]; 72.5% in assay [18]; 49.7% in assay [19].
On to `O=c1c2cc(F)cc(Cl)c2sc2c(NCCCNCCO)nc3ccccc3c12`, for which the growth is 89.9% in assay [1]; 106% in assay [2]; 90.1% in assay [3]; 10.3% in [4]; 65.6% in assay [5]; 92.4% in assay [6]. Besides, the growth in assay [7] was 83.7%; in [8], 81.7%; in assay [9], 73.5%; in assay [10] it was 77%; in [11] it was 18.7%; in assay [12], 99.8%. In addition, the growth in [13] was 48.8%; in assay [14], 80.3%; in [15], 67.1%; in assay [16], 104%; in assay [17], 88.5%; in [18], 109%. The growth in [19] is 62.3%.
For the molecule `COc1cc(CCCO)c(OC)c(OC)c1OC`, the growth in assay [1] is 104%; in assay [2] it was 102%; in assay [3] it was 111%; in assay [4] it was 108%; in assay [5] it was 100%; in assay [6] it was 106%. Besides, the growth in [7] is 102%; in assay [8] it was 103%; in assay [9], 122%; in assay [10], 109%; in assay [11] it was 104%; in assay [12] it was 100%. The growth was 109% in assay [13]; 108% in assay [14]; 101% in [15]; 106% in assay [16]; 97.1% in [17]; 103% in assay [18]. The growth in assay [19] is 110%.
Regarding `COc1ccc2nc(NC(=O)c3cccnc3Nc3ccc(S(N)(=O)=O)cc3)sc2c1`, the growth in [1] was 105%; in assay [2], 95.5%; in assay [3] it was 109%; in [4], 98.9%; in assay [5], 84.9%; in assay [6], 95.5%. Further, the growth in assay [7] is 93.5%; in assay [8] it was 78.3%; in [9], 159%; in assay [10], 105%; in assay [11], 70.9%; in [12], 103%. The growth in assay [13] is 106%; in [14], 113%; in [15] it was 82.6%; in [16], 92.8%; in [17] it was 100%; in [18], 113%. The growth in assay [19] was 113%.
For the molecule `COc1ccc(/C=C2\Oc3cc(OCCN4CCC(Cc5ccccc5)CC4)ccc3C2=O)cc1OC`, the growth in [1] was 68.6%; in assay [2], 69.6%; in [3], 78.6%; in assay [4] it was 66.5%; in [5] it was 47.7%; in assay [6], 78.2%. In addition, the growth in assay [7] was 86.7%; in [8], 78.4%; in assay [9] it was 19.1%; in [10] it was 82.5%; in assay [11], 7.36% (active); in assay [12], 52.7%. Besides, the growth in [13] is 53.5%; in assay [14], 48%; in assay [15], 79.8%; in [16], 82.6%; in assay [17], 83%; in assay [18] it was 73.3%. Further, in assay [19], the growth was 30.2%.
On to `Cc1ccc(C(=O)NCCNc2nccc(-c3c(-c4cccc(F)c4)nc4sccn34)n2)cc1`, for which the growth is 70.5% in [1]; 36.4% in assay [2]; 86.1% in assay [3]; 34.8% in [4]; 74.8% in [5]; 72.2% in [6]. Also, the growth was 31.2% in [7]; 60.8% in [8]; 27.6% in [9]; 62.9% in [10]; 48.7% in assay [11]; 47.3% in assay [12]. The growth in [13] was 72.5%; in assay [14], 39.9%; in assay [15] it was 60%; in assay [16] it was 62.5%; in assay [17], 90.1%; in [18] it was 75.1%. Moreover, the growth in assay [19] is 44%.
For `CC(=O)N1CCN(c2ccc(OCC3CO[C@](Cn4ccnc4)(c4ccc(Cl)cc4Cl)O3)cc2)CC1` (stereo partly specified), the growth in assay [1] is 78.3%; in [2], 58.7%; in [3], 74.4%; in [4] it was 96.4%; in [5], 61.4%; in [6], 82.4%. The growth in assay [7] was 85.2%; in [8], 77.6%; in assay [9], 86.9%; in [10], 105%; in assay [11], 56.6%; in assay [12] it was 77.4%. Further, the growth in [13] was 77.5%; in [14] it was 80.6%; in assay [15] it was 96%; in assay [16], 97.6%; in assay [17], 91%; in assay [18], 83.7%. Also, the growth in [19] is 83.8%.

Source of the values: PubChem BioAssay (NCI).
